# The supplement of paper PMC6555819
# How the values were obtained:
# Test in all cases: PBM binding z-score (relative to random genomic background probes); higher = stronger binding; sequences stand for … in GC…GCGATTGACAGCGTAGAATGAAGG
# [1] = tested on: FXR:RXRa (NR concentration 270 nM, RXRa partner concentration 90 nM)
# Summary of the method: (§1)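 Probes were double-stranded and carried 34-nt variable regions with direct-repeat seeds, single-nucleotide variants, half-site ablations and random human genomic background sequences, printed on custom Agilent 4×180K protein-binding microarrays. Arrays were incubated 1 h with ligand-free nuclear receptor dimers in PBS pH 7.4, 2% milk, 0.02% Triton X-100, 1 mM DTT, 0.2 mg/mL BSA and 0.4 mg/ml salmon testes DNA. Antibodies against each partner (one per run) detected binding, and scanned fluorescence was regression-normalized. Binding z-scores use the random background probes as reference.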
# [2] = tested on: LXRa:RXRa (NR concentration 270 nM, RXRa partner concentration 90 nM)
# Summary of the method: as §1
# [3] = tested on: LXRa homodimer (NR concentration 270 nM)
# Summary of the method: as §1
# [4] = tested on: LXRb:RXRa (NR concentration 270 nM, RXRa partner concentration 90 nM)
# Summary of the method: as §1
# [5] = tested on: LXRb homodimer (NR concentration 270 nM)
# Summary of the method: as §1
# [6] = tested on: PPARa:RXRa (NR concentration 270 nM, RXRa partner concentration 90 nM)
# Summary of the method: as §1
# [7] = tested on: PPARg:RXRa (NR concentration 180 nM, RXRa partner concentration 90 nM)
# Summary of the method: as §1
# [8] = tested on: PPARg:RXRa 270nM:90nM, anti-RXR (NR concentration 270 nM, RXRa partner concentration 90 nM)
# Summary of the method: as §1
# [9] = tested on: PPARg:RXRa 30nM:10nM, anti-RXR (NR concentration 30 nM, RXRa partner concentration 10 nM)
# Summary of the method: as §1
# [10] = tested on: PPARg:RXRa 90nM:30nM, anti-RXR (NR concentration 90 nM, RXRa partner concentration 30 nM)
# Summary of the method: as §1
Sequence,PBM binding z-score [1],PBM binding z-score [2],PBM binding z-score [3],PBM binding z-score [4],PBM binding z-score [5],PBM binding z-score [6],PBM binding z-score [7],PBM binding z-score [8],PBM binding z-score [9],PBM binding z-score [10]
TTACCAAGGTGAAGGTCGGTGATCCCTCTGTAGA,0.881,0.952,-0.494,0.467,-0.916,2.14,2.65,3.05,1.65,2.96
GCTAGCAGGCCATTTGGGCCACTCAATGACGGGC,-0.514,-0.935,-0.951,-1.27,-1.17,-0.573,0.102,-0.789,-0.989,-1.19
CGAACGAGGGCATGAGTTGACAGCAAATGCCGAT,0.601,0.522,-0.133,0.145,-1.11,1.81,1.53,1.54,-0.213,0.897
ACTATTAGTTGAGACGAAGGCAACCGATAGGTTG,-0.426,-0.372,-0.315,-0.554,0.221,-0.644,0.452,-0.4,-0.441,-0.372
TCTATTAGTTGAAGTGCAACCGACGAGTCCGTTT,0.802,0.953,0.178,0.755,0.464,1.02,-0.119,2.15,3.77,2.88
ACTAGCAGGCCAAGGGTCACTTAAGATTAGTCCG,2.62,2.89,0.394,3,-0.323,4.28,8.13,7.44,5.78,8.65
ATCTATAGGTAAGACTCAGTTCAGTGAAGAACGC,0.179,0.424,0.389,0.171,0.635,0.073,0.534,0.23,0.292,0.169
ACTATTAGTTGAGACAAGGGCAACCGATAGGTTG,0.264,-0.00254,-0.143,-0.136,0.202,0.0106,0.795,0.412,0.214,0.411
CCTATTAGTTTACCATAAGGGCAACCGAAGCTCG,0.454,0.693,0.603,0.679,0.527,0.641,0.273,0.684,0.33,0.455
TCAAATAGGTAAATGCTAGGTGAAAGTCCGATCT,1.32,0.737,-0.0235,0.834,-0.239,1.52,0.685,2.74,4.4,3.68
CGTCCAACGTCAGAGAGGTCAGTGAATGCCGAGT,1.61,1.76,0.849,1.75,-0.287,2.31,0.391,0.537,-0.521,-0.194
ACTAGTTGGTGAGCTGAGGTCACACACAATTCGG,2.78,2.49,1.5,2.85,0.277,3.35,1.49,2.09,0.341,1.3
